# Reference: PubChem BioAssay (NCATS)
# Several values for one entry are separate records, joined by “and”; a condition that tells them apart may be missing. Equal values may be shown once. Results filed as inconclusive are left out. Values without a mark were called inactive. Activity calls are given as the source filed them. Calls come from the whole dose curve; as a rule, active = well fitted inhibition curve with a large enough effect; inconclusive = small, poorly fitted or top-dose-only effect; inactive = flat fitted curve, though single readings scatter.
# Key:
# CRL-7250 = normal cell line; assay: Cytotoxic Profiling of Annotated Libraries Using Quantitative High-Throughput Screening (AID 1296008); details: Five cell lines viability, CellTiter-Glo ATP luminescence, 48-72 h; max response: stronger effect = lower value; note: nearly all actives have a fitted effect of over 60% in size
# In short: (§1)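 Compounds were pin-transferred onto cells and incubated 48 or 72 hr at 37 degree Celsius, 95% humidity. CellTiter-Glo was added, plates sat 10 min at room temperature, then ATP-coupled luminescence was imaged as the viability read-out.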
# HEK293 = assay: as above; details: Five cell lines viability, CellTiter-Glo ATP luminescence, 48-72 h; max response: stronger effect = lower value
# In short: as §1
# % is set by controls: 0 for no effect and ±100 for the full control effect; potency is the fitted concentration of half-maximal effect.
smiles,measurement,setting,value
CC[C@H](CO)Nc1nc(NCc2ccc(-c3ccccn3)cc2)c2ncn(C(C)C)c2n1,Potency,CRL-7250,0.092 µM (active)
same,Potency,HEK293,0.206 µM (active)
CC1(C)CC[C@]2(C(=O)O)CC[C@]3(C)C(=CCC4[C@@]5(C)C[C@@H](O)[C@H](O)C(C)(C)C5CC[C@]43C)C2C1 (stereo partly specified),outcome,CRL-7250,inactive
same,outcome,HEK293,inactive
CC1(C)CCCC2(C)C(C(=O)O)=CCC12 (stereo unspecified),max response,CRL-7250,-16.1%
same,max response,HEK293,-1.36%
O=C(CCc1ccccc1)N1CCC(O)(Cn2cnc3cc(Cl)ccc3c2=O)CC1,max response,CRL-7250,-1.98%
same,max response,HEK293,-25.5%
C=C1[C@H](OC(C)=O)[C@H]2[C@@H](OC(C)=O)[C@](C)(OC(C)=O)C[C@]2(OC(C)=O)C(=O)[C@H](C)/C=C/C(C)(C)C(=O)[C@H](OC(=O)C(C)C)[C@H]1OC(C)=O,max response,CRL-7250,0.468%
same,max response,HEK293,1.22%
CC1=CCC2C(C)(C)CCC[C@]2(C)[C@@]12CC[C@](C)(CC(=O)O)O2 (stereo partly specified),max response,CRL-7250,-19.8%
same,max response,HEK293,-11.7%
CC(O)CCC1C(CO[C@@H]2O[C@H](CO)[C@@H](O)[C@H](O)[C@H]2O)CC(O)CC1(C)C (stereo partly specified),outcome,CRL-7250,inactive
same,max response,HEK293,1.92%
C=C[C@H]1C(O[C@@H]2O[C@H](CO)[C@@H](O)[C@H](O)[C@H]2O)OC=C2C(=O)N3CCc4c([nH]c5ccccc45)C3CC21 (stereo partly specified),outcome,CRL-7250,inactive
same,outcome,HEK293,inactive
COC(=O)/C=C/C12COC(C)(C)C1C(O)C(OC(C)=O)C1(C)C2CCC2(C)C(c3ccoc3)OC(=O)C3OC321 (stereo unspecified),max response,CRL-7250,-1.53%
same,max response,HEK293,-22.6%
COC(=O)CC(O)C1OC(c2ccccc2)C(O)C1O (stereo unspecified),max response,CRL-7250,-3.81%
same,max response,HEK293,2.88%
CCOCCn1nc(CC)c2nc(N3CCC(C(=O)O)CC3)nc(Nc3cc(C)ccn3)c21,max response,CRL-7250,-0.41%
same,max response,HEK293,-20%
Cc1cnc(Nc2ccc(F)cc2Cl)nc1-c1c[nH]c(C(=O)NC(CO)c2cccc(Cl)c2)c1 (stereo unspecified),max response,CRL-7250,-0.447%
same,Potency,HEK293,5.8 µM (active)
CC(C)[C@@H](CS(=O)(=O)C(C)C)N1C(=O)[C@@](C)(CC(=O)O)C[C@H](c2cccc(Cl)c2)[C@H]1c1ccc(Cl)cc1,Potency,CRL-7250,5.8 µM (active) and 1.86 µM (active)
same,Potency,HEK293,16.6 µM (active)
Cc1cc(C)c(CNC(=O)c2cc(-c3ccc(CN4CCOCC4)cc3)cc3c2cnn3C2CCCC2)c(=O)[nH]1,max response,CRL-7250,1.71%
same,Potency,HEK293,14.8 µM (active)
CC(C)(C)NCCCNC(=O)c1cccc(Br)c1,outcome,CRL-7250,inactive
same,max response,HEK293,0.813%
O=C1NC(=O)C(c2cn3c4c(cccc24)CCC3)C1c1c[nH]c2ccccc12 (stereo unspecified),Potency,CRL-7250,5.8 µM (active)
same,Potency,HEK293,1.03 µM (active)
CC(C)O[C@@H]1O[C@H](CO)[C@@H](O)[C@H](O)[C@H]1O,max response,CRL-7250,1.32%
same,max response,HEK293,1.2%
CC(=O)O[C@H]1C[C@@](O)(C(C)C)C2[C@@H](OC(=O)c3ccc(O)cc3)C[C@@]3(C)O[C@H]3C[C@]21C (stereo partly specified),max response,CRL-7250,-0.746%
same,max response,HEK293,-5.37%
O=C(O)c1cn(C2CC2)c2cc(N3C[C@@H]4C[C@H]3CN4)c(F)cc2c1=O,max response,CRL-7250,-3.63%
same,max response,HEK293,-1.22%
CC1OC(OC2C(O)C(OC3CCC4(C)C(CCC5(C)C4CC=C4C6CC(C)(COC7OC(CO)C(O)C(O)C7O)CC(O)C6(C)CCC45C)C3(C)C)OC(C(=O)O)C2O)C(O)C(O)C1OC1OCC(O)C(O)C1O (stereo unspecified),max response,CRL-7250,3.82%
same,max response,HEK293,-5.93%
CO[C@H]1/C=C/[C@@](C)(O)/C=C/C(=O)O[C@H](C)[C@@H](C)CC/C=C/1C,max response,CRL-7250,-17.6%
same,max response,HEK293,-82.6%
CC1(C(=O)O)CCCC2(C)C3=CCC4CC3(CCC12)CC4CO (stereo unspecified),max response,CRL-7250,-23%
same,max response,HEK293,-3.78%
CS(=O)(=O)c1ccc([C@H](CC2CCCC2)C(=O)Nc2nccs2)cc1,max response,CRL-7250,1.1%
same,max response,HEK293,-58%
CC(Nc1ncnc2nc[nH]c12)c1cc2cccc(Cl)c2c(=O)n1-c1ccccc1 (stereo unspecified),max response,CRL-7250,-7.8%
same,Potency,HEK293,18.4 µM (active)
C=C(C(=O)O)[C@H]1C[C@]2(C)[C@@H](O)CC[C@]23O[C@H]1C[C@@H]3C,max response,CRL-7250,-8.76%
same,max response,HEK293,-6.98%
CC(C)CC(=O)OC1OC=C(CO[C@@H]2O[C@H](CO)[C@@H](O)[C@H](O)[C@H]2O)C2CC(O)C(O)(CO)C12 (stereo partly specified),max response,CRL-7250,3.01%
same,max response,HEK293,-1.23%
CC(C)=CCC[C@](C)(O)[C@H]1CC[C@]2(C)[C@@H]1[C@H](O)CC1[C@@]3(C)CC[C@H](O)C(C)(C)C3[C@@H](O[C@@H]3O[C@H](CO)[C@@H](O)[C@H](O)[C@H]3O[C@@H]3OC[C@@H](O)[C@H](O)[C@H]3O)C[C@]12C (stereo partly specified),max response,CRL-7250,-0.925%
same,max response,HEK293,4.3%
CN(c1ccccc1CNc1nc(Nc2ccc3c(c2)CC(=O)N3)ncc1C(F)(F)F)S(C)(=O)=O,Potency,CRL-7250,16.4 µM (active)
same,Potency,HEK293,2.31 µM (active)
